# Most compounds without a hit are left out; they make up all but 6.9% or so of the library.
# L3MBTL1 inh: qHTS Assay for the Inhibitors of L3MBTL1. AlphaScreen L3MBTL1–H3K9me1 peptide binding. Potency, µM (titrated, usually from 57.1 µM), for inactives: at the highest dose activity, negative = inhibition, usual class: inhibitors. 0.66% of 230,000 active; note: % is set by controls: 0 for no effect and ±100 for the full control effect; nearly all actives have a fitted effect of over 60% in size
#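 Read-out is AlphaScreen signal from streptavidin donor and nickel chelate acceptor beads (10 ug/mL final each) bridging L3MBTL1 (50 nM) and biotinylated K9-monomethylated H3(1-15) peptide (75 nM), after 30 min compound exposure at room temperature.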
# BAZ2B block: qHTS Assay for Inhibitors of BAZ2B | Bromodomain adjacent to zinc finger domain protein 2B (Homo sapiens), Q9UIF8 | AlphaScreen BAZ2B-H3K14Ac peptide displacement | Potency, µM (series often up to 114 µM), for the others: top-dose activity change, negative = inhibition, hits mostly inhibitors | 4.4% of 360,000 active; note: % is set by controls: 0 for no effect and ±100 for the full control effect; nearly all actives have a fitted effect of over 60% in size
#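 Multi-concentration screen (max 110 uM) measuring displacement of acetylated histone H3 peptide from BAZ2B by AlphaScreen, using 50 nM protein, 50 nM peptide and 10 ug/mL streptavidin donor plus Ni-chelate acceptor beads.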
# HP1b chromo inh: HTS for Inhibitors of HP1-beta Chromodomain Interactions with Methylated Histone Tails; Chromobox protein homolog 1 (Homo sapiens), P83916; AlphaScreen HP1-beta / biotin-H3K9me3 peptide binding; Potency, µM (highest dose often 114 µM), without a hit: at the top dose activity change, negative = inhibition, usual class: inhibitors; 0.56% of 390,000 active; note: nearly all actives have a fitted effect of over 70% in size
# Target sequence (P83916 whole entry, looked up): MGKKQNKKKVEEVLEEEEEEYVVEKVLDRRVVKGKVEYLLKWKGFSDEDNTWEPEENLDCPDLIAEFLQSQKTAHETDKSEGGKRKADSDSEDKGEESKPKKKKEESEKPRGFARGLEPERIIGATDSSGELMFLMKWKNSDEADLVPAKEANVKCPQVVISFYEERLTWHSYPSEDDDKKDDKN
#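 AlphaScreen: HP1-beta (50 nM) preformed 30 min with biotin-H3(1-18)K9me3 peptide (50 nM) in PBS pH 7.4, 0.01% Tween-20. Compound added for 30 min at RT, then streptavidin donor/nickel chelate acceptor beads (10 ug/mL) for 30 min.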
# JMJD2A Tudor inh: qHTS Assay for Inhibitors of JMJD2A-Tudor Domain | Lysine-specific demethylase 4A (Homo sapiens), O75164 | AlphaScreen JMJD2A-Tudor / H3K4me3 peptide binding | 4.4% of 390,000 active | Potency, µM (highest dose often 114 µM), for the others: at the top dose activity change, negative = inhibition, most hits filed as inhibitors | AID 504339, 2011; note: % is set by controls: 0 for no effect and ±100 for the full control effect; nearly all actives have a fitted effect of over 50% in size
# PLK1 PBD block: qHTS for Inhibitors of PLK1-PDB (polo-like kinase 1 - polo-box domain): Primary Screen; Potency, µM, for inactives: max response, negative = inhibition, hits mostly inhibitors; 2.8% of 360,000 active; AID 720504, 2013; Plk1 PBD binding of FITC phosphopeptide, fluorescence polarization; note: series mostly up to about 57 µM; % is set by controls: 0 for no effect and ±100 for the full control effect; nearly all actives have a fitted effect of over 65% in size
# VDR inh: Inhibitors of the vitamin D receptor (VDR): qHTS; VDR-SRC2-3 peptide fluorescence polarization, 2 h; Potency, µM, without a hit: max response, negative = inhibition, actives largely listed as inhibitors; 0.93% of 400,000 active; AID 504847, 2011; note: % is set by controls: 0 for no effect and ±100 for the full control effect
# Target sequence (P11473 whole entry, looked up): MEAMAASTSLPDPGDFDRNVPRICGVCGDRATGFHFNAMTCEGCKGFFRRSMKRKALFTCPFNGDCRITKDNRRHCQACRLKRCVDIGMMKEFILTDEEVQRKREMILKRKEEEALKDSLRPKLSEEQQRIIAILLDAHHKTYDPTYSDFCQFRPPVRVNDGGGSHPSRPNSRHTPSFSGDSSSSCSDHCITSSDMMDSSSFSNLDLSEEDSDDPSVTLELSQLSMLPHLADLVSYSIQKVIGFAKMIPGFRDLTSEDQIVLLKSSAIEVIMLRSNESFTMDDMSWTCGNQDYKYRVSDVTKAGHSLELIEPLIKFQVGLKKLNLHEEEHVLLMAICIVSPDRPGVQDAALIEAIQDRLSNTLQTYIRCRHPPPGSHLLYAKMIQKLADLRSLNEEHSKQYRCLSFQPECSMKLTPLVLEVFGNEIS
#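 After 23 nl compound addition and a short centrifugation, plates sat for 2 hours at ambient temperature; polarization of fluorescence then indicated loss of VDR binding to peptide SRC2-3.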
# * hit, by the source's call; ? = inconclusive; . = not tested or not shown; [ ] = remark or other dose. Calls come from the whole dose curve; as a rule, active = well fitted curve in the direction sought with a large enough effect; inconclusive = small, poorly fitted or top-dose-only effect, or another doubt; inactive = no such curve, though single readings can be large; an effect the other way counts as inactive or inconclusive. Potency is the fitted concentration of half-maximal effect.
SMILES,L3MBTL1 inh,BAZ2B block,HP1b chromo inh,JMJD2A Tudor inh,PLK1 PBD block,VDR inh
CC(=O)N1CCOc2ccc(S(=O)(=O)NC(C)c3ccccc3)cc21 (stereo not drawn),.,-30%,49%,-18%,-24%,-21%
COc1cn(-c2ccccc2)nc1C(=O)Nc1ccc(C)cc1Cl,.,79µM*,23%,?,-12%,26%
Cc1ccc2c(nc3s/c(=C\c4ccc(-c5ccccc5C(=O)O)o4)c(=O)n32)c1C,.,56µM*,-18%,?,-20%,-14%
COc1cc(NCCC(=O)c2cccs2)c(OC)cc1Cl,?,40µM*,56µM*,40µM*,-13%,18%
CCC1CCCCN1Cc1nc2c(c(=O)n(C)c(=O)n2C)n1Cc1c(F)cccc1Cl (stereo not drawn),.,.,8%,-21%,.,6%
COc1cc(=O)n(C)c2c(OC[C@@H](O)C(C)(C)O)cccc12,.,.,.,.,.,-1%
CC1CCCCN1S(=O)(=O)c1ccc(C(=O)Nc2nnc(-c3ccccn3)o2)cc1 (stereo not drawn),.,.,41%,-30%,-8%,-10%
C/C(CC(=O)NC1CCCCCC1)=N\NC(=O)c1cnccn1,6%,-4%,12%,2.2µM*,3%,-18%
CCOC(=O)c1ccc(CC(=O)c2ccc(O)cc2O)o1,.,-8%,39%,-13%,-1%,8%
Cc1ccc(NC(=O)CCNC(=O)Nc2ccccc2)cc1S(=O)(=O)N(C)C,-10%,-1%,11%,-26%,-7%,-10%
CC1(C)COC(/C=C/c2cccc([N+](=O)[O-])c2)=N1,?,13%,17%,-20%,-4%,-24%
CSc1ccc(CCNC(=O)C(C)n2nc(C)c3c(C)n(-c4ccccc4)nc3c2=O)cc1 (stereo not drawn),.,-18%,35%,-9%,.,16%
O=C1c2ccccc2C(=O)C1c1ccc(Cl)cc1,.,?,9%,-19%,1%,-9%
O=C(O)CN1CCc2ccccc2C1,-3%,-5%,-23%,28µM*,-4%,?
COc1cccc(NC(=O)C(=O)NCCCn2ccnc2)c1,-10%,79µM*,1%,-23%,-4%,-10%
O=C(CCCn1c(=O)[nH]c2ccccc2c1=O)NCc1ccccc1Cl,.,-13%,-8%,-17%,.,7%
Cc1cccc(C(=O)Nc2ccccc2SCc2cc(=O)c3cccc(C)c3[nH]2)c1,.,4%,12%[57 µM],-18%,.,7%
COc1c(Cl)cc(-c2noc(C)c2C(=O)NCc2ccccc2)cc1Cl,.,-1%,12%,?,30µM*,-16%
CN(C)CCNc1nc(-c2ccccc2F)c2sccc2n1,.,.,.,.,-9%,.
CCCN(CCC)c1cc(C)nc2nc(-c3ccc(Cl)cc3)nn12,.,0%,33%,-5%,.,12%
FC(F)Oc1ccc(-c2csc(NNC3=NCCCCC3)n2)cc1,-20%,?,?,?,3.8µM*,?
O=C(CSc1nc2c(sc3ccccc32)c(=O)n1CCCC(=O)NC1CCCC1)Nc1ccc(F)cc1,.,-14%,44%,9%,.,-5%
Cc1cc(C)nc(N/N=C/c2cc(C)n(CC(F)(F)F)c2C)n1,.,-31%,56%,-19%,-10%,8%
O=C(CI)Nc1cccc2cccnc12,.,.,-20%,20µM*,.,7%
Fc1ccccc1/C=N/n1cc(-c2ccccc2)[nH]c1=S,.,-24%,12%,13µM*,-21%,-9%
SMILES,L3MBTL1 inh,BAZ2B block,HP1b chromo inh,JMJD2A Tudor inh,PLK1 PBD block,VDR inh
COc1ccc(C=CC(=O)c2cc(O)ccc2O)cc1,.,.,?,40µM*,-2%,?
Nc1cc(OC(=O)c2ccc(F)cc2)nn1S(=O)(=O)c1ccccc1,.,10%,42%,-15%,-19%,-20%
CCOc1ccccc1C(=O)N1CCCCC1CCN1CCOCC1 (stereo not drawn),.,0%,39%,-19%,.,20%
CN1CCN(C(=O)CCCN2C(=O)/C(=C/c3ccccc3)SC2=S)CC1,.,?,-38%,?,-11%,7%
N#Cc1c(NC(=O)c2cnccn2)sc2c1CCCC2,-9%,-9%,-5%,?,27µM*,-2%
C#CCOCCOCCOCCNc1nc(N2CCN(C(=O)[C@H](CCC(=O)O)n3cc(C(N)CC(C)C)nn3)CC2)nc(N2CCN(C(=O)[C@H](Cc3ccc(O)cc3)n3cc(C(N)[C@H](C)CC)nn3)CC2)n1 (stereo partly drawn),-16%,32µM*,.,.,.,.
Cc1sc2ncnc(SCC(=O)NC(=O)c3cccn3C)c2c1C,.,-21%,4%,-25%,17µM*,-12%
Cc1ccnc(Nc2nc(-c3c(C)nc4sccn34)cs2)c1,.,45µM*,-34%,?,-4%,-19%
COc1ccc(C2C(C(=O)c3ccc(C)o3)=C(O)C(=O)N2Cc2cccnc2)cc1 (stereo not drawn),.,-17%,16%,35µM*,-11%,-27%
CCN(CC)CCCOc1ccc(C)cc1Br,.,79µM*,?,14µM*,-2%,-19%
CC(=O)c1cc(-c2ccccc2)n(CC(=O)N2CCC(C)CC2)c1C,20%[11.4 µM],50µM*,0%,-11%,-4%,0%
CCc1cccc(CC)c1NC(=O)CSc1nnc(C2CC2)n1C,.,12%,13%,-16%,-6%,89µM*
Cc1ccc(-n2c(SCC(=O)NCC3CCCO3)nnc2-c2ccoc2C)cc1 (stereo not drawn),1%,1%,68%,-21%,-19%,7%
CCC(=O)N1CCc2cc(CNS(=O)(=O)c3ccccc3F)ccc21,.,6%,28%[57 µM],9%,.,14%
Cc1cc(=O)[nH]c2[nH][nH]c(=O)c12,.,.,8%,6.3µM*,-3%,-7%
NNc1nccc(Nc2ccccc2C(=O)O)n1,?,25µM*,-22%,?,-8%,-9%
O=C(Nc1cc(NC(=O)c2ccccc2Cl)ccc1Cl)c1ccccc1,.,0%,13%,-17%,.,-10%
